Bioassay records deposited in PubChem by several laboratories.
Rtt109 Vps75 = inhibitors of C. albicans Rtt109/Vps75 HAT, primary screen, biochemical, ThioGlo CoA-SH fluorescence, plate reader | Histone acetyltransferase RTT109 (Candida albicans (strain SC5314 / ATCC MYA-2876)), … | inhibition, % at 34.9 µM | 0.16% of 330,000 active | AID 540336, 2011 | purified Rtt109/Vps75, 4 h;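 active = inhibition of at least 50% in every replicate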
LANA-H2A inh = blockers of LANA interaction with H2A/H2B – biochemical, FP readout, HTS, primary screen. Protein LANA1 (Human herpesvirus 8 type P (isolate GK18)), Q9QR71. inhibition, % (concentration not given with the values). 0.6% of 320,000 active. cell-free LANA-H2A/H2B peptide, fluorescence polarization; in the data active = inhibition mostly above about 10%, no sharp cut-off; inactive = mostly below about 6.7%
HTR2A ag = mouse Htr2a agonists via beta-arrestin recruitment, primary screen, cell-based, luminescence. 5-hydroxytryptamine receptor 2A (Mus musculus), P35363. CHO-K1 mHTR2A beta-arrestin complementation; percent of 30 µM serotonin response. activation, % at 7.6 µM. 0.66% of 360,000 active;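 active = activation above a run cutoff, the mean activation of all tested compounds plus 3 SD, cut at about 14% in these data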;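 note: 0% = plate median of compound wells and 100% = 30 µM serotonin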
NOD2 RIPK2 PPI = NOD2-RIPK2 binding disruptors in cells, primary screen, fluorescence, CHO cells, BLA complementation; Receptor-interacting serine/threonine-protein kinase 2 (Homo sapiens), O43353; 0.38% of 360,000 active; inhibition, % at 4.98 µM; CCF4 ratio; in the data active = inhibition above about 21%;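 note: 0% = vehicle only and 100% = reference blocker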
TLR9-MyD88 inh = inhibitors of TLR9-MyD88 association in cells, primary screen, cell-based, CHO, BLA complementation, fluorescence. 0.21% of 340,000 active. AID 504734, 2011. inhibition, % at 4.98 µM. CCF4 FRET ratio;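 active = inhibition above the mean over all tested compounds plus 3 SD, cut at about 21% in these data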;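 note: 0% = DMSO only wells and 100% = clavulanate BLA inhibitor control wells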
Target sequence (Q99836 whole entry, looked up): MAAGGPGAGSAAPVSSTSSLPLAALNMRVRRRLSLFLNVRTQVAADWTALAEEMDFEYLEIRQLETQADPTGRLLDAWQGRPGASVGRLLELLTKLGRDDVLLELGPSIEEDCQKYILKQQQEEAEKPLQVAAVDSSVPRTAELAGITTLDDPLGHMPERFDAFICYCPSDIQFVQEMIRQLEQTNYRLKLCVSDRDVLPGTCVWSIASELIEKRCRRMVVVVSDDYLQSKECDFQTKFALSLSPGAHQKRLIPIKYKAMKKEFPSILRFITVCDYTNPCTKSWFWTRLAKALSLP
Target sequence (Q9NR96 whole entry, looked up): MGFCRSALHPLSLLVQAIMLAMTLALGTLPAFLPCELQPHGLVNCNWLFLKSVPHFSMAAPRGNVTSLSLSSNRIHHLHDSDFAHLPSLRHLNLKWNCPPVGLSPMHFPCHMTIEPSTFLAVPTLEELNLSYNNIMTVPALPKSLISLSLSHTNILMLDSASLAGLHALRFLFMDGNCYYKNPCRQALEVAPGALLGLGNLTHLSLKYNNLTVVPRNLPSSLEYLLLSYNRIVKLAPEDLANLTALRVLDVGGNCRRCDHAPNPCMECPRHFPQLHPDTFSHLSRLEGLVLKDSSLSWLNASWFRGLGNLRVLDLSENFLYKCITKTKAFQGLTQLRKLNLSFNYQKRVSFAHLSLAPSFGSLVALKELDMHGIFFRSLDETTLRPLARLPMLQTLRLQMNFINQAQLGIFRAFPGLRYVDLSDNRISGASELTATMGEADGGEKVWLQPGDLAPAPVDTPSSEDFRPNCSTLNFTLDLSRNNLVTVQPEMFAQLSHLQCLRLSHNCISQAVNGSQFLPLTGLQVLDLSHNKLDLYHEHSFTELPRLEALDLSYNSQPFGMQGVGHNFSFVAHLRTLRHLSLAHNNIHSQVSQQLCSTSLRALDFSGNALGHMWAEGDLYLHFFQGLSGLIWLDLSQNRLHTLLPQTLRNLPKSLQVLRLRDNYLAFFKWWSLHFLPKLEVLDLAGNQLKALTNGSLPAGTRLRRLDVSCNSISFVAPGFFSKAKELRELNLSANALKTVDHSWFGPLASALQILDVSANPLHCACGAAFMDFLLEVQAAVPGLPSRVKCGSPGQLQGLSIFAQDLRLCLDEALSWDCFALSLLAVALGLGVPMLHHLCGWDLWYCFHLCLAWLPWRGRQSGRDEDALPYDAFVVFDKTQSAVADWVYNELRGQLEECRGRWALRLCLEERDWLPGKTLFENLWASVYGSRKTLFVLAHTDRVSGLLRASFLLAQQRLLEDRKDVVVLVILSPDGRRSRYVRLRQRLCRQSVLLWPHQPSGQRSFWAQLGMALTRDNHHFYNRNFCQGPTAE
TLR4 MyD88 comp = inhibitors of TLR4-MyD88 association in cells, primary screen, cell-based, HeLa CL3-4, BLA complementation, FRET ratio | Toll-like receptor 4 (Homo sapiens) + Myeloid differentiation primary response protein … | HeLa CL3-4 TLR4/MyD88 BLA complementation | inhibition, % at 8.4 µM | 0.18% of 200,000 active; in the data active = inhibition above about 25%;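 note: 0% = vehicle and 100% = reference inhibitor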
OPRM1 ag = OPRM1 agonists via beta-arrestin recruitment, confirmation, counter-screen for mouse HTR2A agonist project, cell-based, luminescence, single concentration | shares compounds with HTR2A ag | U2OS OPRM1 beta-arrestin PathHunter; DMSO 0%, DAMGO 9.3 µM 100% | activation, % at 9.3 µM | 5.3% of 2,300 active;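 active = mean activation above the mean of DMSO-only wells plus 3 SD, cut at about 0.5% in these data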
HTR2A ag conf = mouse HTR2A agonists, beta-arrestin recruitment, confirmation, cell-based, luminescence, CHO-K1 PathHunter, triplicate; AID 624381, 2012; 19% of 2,300 active; shares compounds with HTR2A ag; DMSO 0%, 30 µM serotonin 100%; activation, % at 7.6 µM;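 active = mean activation across triplicates above the hit threshold derived in the original primary screen, cut at about 15% in these data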
* hit, by the source's call; . = no result shown. Most compounds without a hit are left out; they make up all but 1.8% or so of the library.

SMILES	Rtt109 Vps75	LANA-H2A inh	HTR2A ag	NOD2 RIPK2 PPI	TLR9-MyD88 inh	TLR4 MyD88 comp	OPRM1 ag	HTR2A ag conf
Cc1ccc(/C(=N\S(=O)(=O)c2ccc(Br)cc2)Nc2ccccc2C)cc1	-7.1	5.1	14.6*	-7.3	-3.3	.	-0.1	9.4
Cc1cc(C)n2c(Nc3ccc4c(c3)OCCO4)c(CC(C)C)nc2n1	.	.	0.1	-9.4	.	.	.	.
Cc1ccc(N=Cc2c(O)c3ccccc3n(C)c2=O)cc1	4.3	0.0	-2.4	0.2	6.5	.	.	.
Cc1ccccc1CCNC(=O)Cn1ccc2cc(S(=O)(=O)N3CCCC3)ccc21	-7.4	-1.4	-5.7	2.1	-2.0	.	.	.
CCC(=O)NCc1ccc2[nH]c(C)cc2c1	2.5	0.2	3.3	2.9	3.6	-1.5	.	.
CCCC(=O)Nc1cccc(-c2nc3ccccc3c(=O)o2)c1	-7.3	-0.2	15.0*	-5.0	0.4	-12.7	-0.2	-1.3
COc1cccc(C(=O)OCC(=O)Nc2cc(C)on2)c1OC	1.0	6.3	6.5	-18.4	-2.9	.	.	.
CCOC1=C2[C@@H](CN(S(=O)(=O)c3ccc(C)cc3)[C@H]2c2ccc(Cl)cc2)[C@H]2C(=O)N(c3ccccc3)C(=O)[C@H]2C1	.	.	21.1*	-2.0	.	.	-0.7	-2.2
COC(=O)c1cc(OC)c(OC)cc1NC(=O)CSCc1c(C)noc1C	8.4	5.0	15.8*	4.3	-10.1	.	-0.6	3.2
Cc1nn(CC(=O)Nc2ccc(Cl)cc2Cl)c(=O)c2ccccc12	12.5	6.0	4.8	-14.9	-5.0	.	.	.
CN=c1scc(-c2ccc([N+](=O)[O-])cc2)n1/N=C/c1ccco1	6.5	1.3	-2.8	-10.7	11.4	-8.9	.	.
Cc1ccc(/C=N/c2sc3c(c2C#N)CCCCC3)o1	14.3	9.8	16.0*	-11.8	-0.2	0.2	-0.2	15.8*
COc1cc(CN2CCCCCC2)cc(OC)c1OC	-1.5	1.0	2.1	-8.3	0.1	.	.	.
O=C(Nc1ccccc1)Nc1nnc(-c2cccs2)s1	-4.2	.	21.3*	9.6	-2.0	-6.5	0.0	-2.5
CCCCCNC(=O)C(c1ccncc1)n1c(=O)c(-c2ccco2)nc2ccccc21 (stereo unspecified)	.	.	5.9	-10.6	.	.	.	.
OC(c1ccc(F)cc1)c1nc(-c2cccc(C(F)(F)F)c2)cs1 (stereo unspecified)	.	.	23.4*	2.7	.	.	0.3	-5.6
COC(=O)C1CN(S(=O)(=O)c2cc(OC)ccc2OC)CCS1 (stereo unspecified)	-5.0	-4.2	-9.3	1.6	6.0	.	.	.
CC(C)(C)NC(=O)N1CCN(c2nc(-c3ccccc3)ns2)CC1	-10.2	1.4	15.5*	7.2	-10.8	.	-0.4	-1.7
COc1ccc(S(=O)(=O)N2CCCCCC2)cc1NC(=O)c1ccccc1	-1.3	0.9	-0.5	0.6	-11.6	.	.	.
COc1cccc(Cn2cnc(-c3ccccc3OC)c2-c2cccs2)c1	.	.	23.6*	2.7	.	.	-0.6	-7.3
CC(=O)c1ccc(NC(=O)COC(=O)CCN2C(=O)c3cccc([N+](=O)[O-])c3C2=O)cc1	.	3.3	-1.6	4.4	-2.9	3.0	.	.
CCc1cc(SC#N)cc(C)c1N	0.5	4.2	-4.3	0.5	8.8	2.2	.	.
O=C(C1CCC1)N1CCc2cc(S(=O)(=O)NCCN3CCN(c4ccccc4F)CC3)ccc21	24.3	-1.0	14.7*	1.1	5.5	2.9	-0.2	53.9*
O=C(CCc1ccncc1)NC1CCCc2c1cnn2-c1ccc(F)cc1F (stereo unspecified)	-6.4	0.2	15.6*	-5.5	12.9	.	-0.4	-1.2
CCCn1nc(-c2ccccc2)c2nc3ccccc3nc21	.	21.4	.	.	.	15.8	.	.
SMILES	Rtt109 Vps75	LANA-H2A inh	HTR2A ag	NOD2 RIPK2 PPI	TLR9-MyD88 inh	TLR4 MyD88 comp	OPRM1 ag	HTR2A ag conf
CCc1ccc(S(=O)(=O)Nc2ccncc2)cc1	3.0	-3.2	15.4*	-3.7	-2.1	.	-0.5	-3.4
CSC[C@H]1CN(c2ccc(Br)cc2)C(=O)[C@@H]1CC(=O)Nc1ccccc1	.	.	0.3	-0.2	-11.5	.	.	.
Cc1ccc(C(=O)NCC(=O)N(C)Cc2ccccc2C)s1	.	.	19.4*	-1.9	2.1	.	-0.7	-2.8
Cc1cccc(C)c1NC(=O)Nc1nnc([C@@H]2C[C@H](O)[C@@H](CO)O2)s1	.	.	6.6	-4.1	.	.	.	.
O=C(O)C1CCCCC1C(=O)NCCc1cccc(Cl)c1 (stereo unspecified)	-13.6	1.8	34.6*	0.4	9.6	3.4	-0.4	-0.8
COc1ccc(S(=O)(=O)N2CCC(C(=O)Nc3ccc(S(=O)(=O)N4CCCC4)cc3)CC2)cc1OC	12.8	4.2	16.4*	-6.4	3.4	.	-0.4	-3.3
CC1CN(C)C(C)c2c1oc1ccc([N+](=O)[O-])cc21 (stereo unspecified)	-6.9	3.9	21.5*	-13.5	-6.9	-9.9	0.0	3.5
CC(=O)N1c2ccc(S(=O)(=O)NCC3CCC(C(=O)N4CC(C)CC(C)C4)CC3)cc2CC1C (stereo unspecified)	13.4	-0.5	2.1	8.8	-1.1	.	.	.
O=C(CNC(=O)c1ccccc1F)N/N=C/c1ccc2c(c1)OCO2	4.2	-5.1	-1.8	9.6	9.7	.	.	.
Cc1cc(C(=O)OCC(=O)NC2CCCCC2C)c2ccccc2n1 (stereo unspecified)	-0.1	3.7	4.3	-8.2	-6.9	.	.	.
O=C(NCC(c1ccco1)N1CCN(c2ccccc2F)CC1)C1CCCCC1 (stereo unspecified)	-4.1	2.0	16.9*	-16.6	-7.3	.	-0.3	48.3*
O=C(c1[nH]c(C(F)(F)F)nc1-c1ccccc1)N1CCN(c2cccc(C(F)(F)F)n2)CC1	.	.	14.4*	-3.4	.	.	-0.5	3.5
